Hits are enriched below; roughly 3.6% of the tested compounds scored in any of these assays.
Pf apPOL block – Pf-apPOL DNA polymerase inhibition. inhibition, % at 10 µM. AID 1794808. Recombinant Pf-apPOL, molecular beacon fluorescence, 1.5 h. 0.25% of 210,000 active
mHTT CaM bind – mHTT-calmodulin interaction abrogation | P42858 | AlphaScreen His-mHTT/GST-CaM binding, luminescence | inhibition, % at 15 µM | 3.6% of 190,000 active;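 further: 0% = both proteins with DMSO and 100% = one protein alone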
* marks the source's active call; other numbers are inactive results; i = inactive; / = not tested or not shown; + = active, no number. No stated cut-off is given here; in the data, active means inhibition above about 50%; inactive means the rest.

SMILES | Pf apPOL block | mHTT CaM bind
COc1cc(S(=O)(=O)N2CCN(c3ccc(C)c(C)c3)CC2)c(OC)cc1Br | 0.9 | 59.3*
COc1cc(OC)c(OC)cc1CN1CCN(c2ccccc2OC)CC1 | -6.3 | -1.4
COc1cc(OC)c(OC)cc1CNc1ccc(Br)cc1C | -1.7 | 76.2*
Cc1cccc(C)c1NC(=O)C1(N(Cc2ccccc2)C(=O)Cn2nnnc2N)CCCCC1 | -4.0 | 35.0
Cc1ccccc1C1C=C(c2cccs2)Nc2nnnn21 (configuration not stated) | -7.9 | -5.0
Cc1ccccc1NC(=O)CSc1nc2c(oc3ccccc32)c(=O)n1CC1CCCO1 (configuration not stated) | -2.3 | 22.6
CC(=O)C1=C(C)NC(SCC(=O)c2cccc(Cl)c2)=C(C#N)C1c1sccc1C (configuration not stated) | 100.1* | -47.8
CCOc1cccc2c1OC1(C)CC2NC(=O)N1c1cccc(CC)c1 (configuration not stated) | -8.9 | 2.0
CCCCNC(=O)CC1N=C2c3ccccc3N=C(SCc3ccc([N+](=O)[O-])cc3)N2C1=O (configuration not stated) | -2.2 | 53.0*
COc1cccc(C(=O)N2CCC(CCOc3ccccc3)CC2)c1 | -3.3 | 0.5
CC(C)(C)c1ccc(-c2cc3ccccn3c2)cc1 | -1.6 | 30.0
O=C(CCc1cc2ccccc2[nH]c1=O)N1CCSCC1 | -5.9 | 100.2*
COc1ccccc1C1CC(c2ccc(Br)cc2)=NN1C(=O)c1ccncc1 (configuration not stated) | -4.7 | 18.0
O=C(CCSc1ccc(Cl)cc1)Nc1nnc(COc2ccccc2)o1 | -34.5 | -1.9
NC(=O)c1nn2c(C(F)(F)F)cc(-c3ccc(Cl)cc3)nc2c1Cl | 0.9 | 0.0
COc1ccc(NC(=O)c2ccco2)cc1Cl | -3.3 | 5.9
COc1cc(C(=O)N2CCC(n3cnc4ccccc43)CC2)ccc1C | -6.9 | 12.5
CSC1=NSC2=NC(=O)/C(=C\c3ccc(C)o3)C(=N)N12 | 7.4 | 1.0
CC1=NN(C(=O)c2cccc([N+](=O)[O-])c2)C(O)(c2ccc(Cl)cc2)C1 (configuration not stated) | 0.8 | 59.0*
CCNC(=O)C1Cc2ccccc2N2CCN(c3cc(Cl)ccc3OC)CC12 (configuration not stated) | -0.6 | 22.2
CC(=O)NC(c1ccc(Cl)cc1)c1cc(Cl)c2cccnc2c1O (configuration not stated) | 7.6 | 74.0*
CC1CCN(C(=O)C2c3ccccc3CCN2CC(=O)Nc2cc(F)ccc2Cl)CC1 (configuration not stated) | 10.1 | 4.0
COCCN=C1Nc2ccccc2NC12CCCN(C(=O)c1cc(OC)cc(OC)c1)C2 (configuration not stated) | -2.3 | 0.1
COc1cc(Br)ccc1NC(=O)CN1CCN(C)CC1 | -10.3 | -2.8
COc1ccc(CNC(=O)C2CC(=O)N(c3ccc4oc(C)nc4c3)C2)cc1OC (configuration not stated) | -3.5 | 0.9
SMILES | Pf apPOL block | mHTT CaM bind
CC(=O)Oc1ccc(C(=O)Nc2cc(Cl)ccc2OC(C)=O)cc1 | -0.6 | 68.8*
Cc1ccccc1CNC(=O)C1(C)CCCN(S(=O)(=O)c2ccc(F)cc2)C1 (configuration not stated) | -1.2 | -6.0
OC(COCC12CC3CC(CC(C3)C1)C2)CN1CCN(c2ccccc2)CC1 (configuration not stated) | 0.8 | 57.2*
CCC(C(=O)Nc1ccc(C(N)=O)cc1)c1ccccc1 (configuration not stated) | -6.4 | -4.4
CCOc1ccc(CNS(=O)(=O)c2ccc3[nH]c4c(c3c2)CCCCC4)cc1 | -1.1 | 54.5*
COc1ccc(C2CC(=O)C3=C(C2)Nc2ccccc2NC3c2cccc(C(F)(F)F)c2)cc1 (configuration not stated) | 8.2 | 17.0
COc1ccc(NC(=O)CN2C(=O)C(c3ccccc3)=NC23CCC(C)CC3)cc1Cl (configuration not stated) | -7.1 | 15.5
O=C1c2ccccc2C(=O)N1Cn1cc(-c2cccc(C(F)(F)F)c2)nn1 | 2.2 | -2.6
CCN(CC)Cc1c(O)ccc2c1OC(=Cc1ccccc1C)C2=O | -0.1 | 9.6
NC(=O)c1ccsc1NC(=O)c1ccccc1[N+](=O)[O-] | -4.4 | 1.8
NC(=O)c1oc2ccccc2c1NC(=O)C12CC3CC(CC(C3)C1)C2 | 5.5 | 100.2*
O=C1c2ccccc2C(=O)N1Cn1cc(F)c(=O)n(CN2C(=O)c3ccccc3C2=O)c1=O | -2.0 | 7.0
Cc1ccc(NC(=O)c2cc(NC(=O)c3ccco3)ccc2Cl)cc1Cl | 1.4 | 14.5
CCC(=O)N1CCc2sc(S(=O)(=O)N3CCN(c4ccccc4OC)CC3)cc2C1 | -4.0 | 41.0
O=C(Nc1ccc(N2CCOCC2)cc1)Nc1ccc2snnc2c1 | -2.6 | 17.1
COc1ccc(NC(=O)c2cc3c(n2C)CCN(Cc2ccc(C)cc2)C3)cc1OC | -1.8 | 50.1*
CC(Oc1ccc(Cl)cc1Cl)C(=O)NC1CC1 (configuration not stated) | -5.6 | -6.5
COc1ccc(CNC(=O)c2cc3c(n2C)CCN(Cc2cccc(F)c2)C3)cc1 | -3.7 | 28.1
O=c1[nH]c2ccc(Cl)cc2c(-c2ccccc2)c1Sc1ncn[nH]1 | -3.6 | 5.3
CCN(CC)C(=O)CN1C(=O)C(=O)c2ccccc21 | 4.3 | 0.3
CCN(C)c1ccc(/C=C2/C(=O)N(c3ccc(Cl)c(Cl)c3)N=C2C)cc1 | -4.9 | 61.0*
CC1=NN(c2ccccc2)C(=O)/C1=C/c1cc(Cl)c(O)c(Cl)c1 | -9.3 | 64.0*
COc1ccc(N2CCN(CC(O)COCC34CC5CC(CC(C5)C3)C4)CC2)cc1 (configuration not stated) | -7.1 | 70.0*
CC(C)CCNC(=O)CCC(=O)N1CC2CCCN2c2ccccc21 (configuration not stated) | -6.8 | 12.5
Cc1ccc(NC(=O)N2CCC(c3nc(C(=O)N4CCCC4)c(C)o3)CC2)cc1Cl | -4.2 | -0.6
SMILES | Pf apPOL block | mHTT CaM bind
COc1ccc(Cl)cc1C(=O)O/N=C1\C=C(C(C)C)C(=O)C=C1C | 8.0 | +
COc1cc(/C=C2\C(=O)Nc3ccc(Br)cc32)cc([N+](=O)[O-])c1O | 0.5 | 96.0*
COC(=O)c1ccc(NC(=O)CSc2nc(=O)[nH]c3c2CCC3)cc1 | 2.5 | 3.2
COc1ccccc1CN1CCc2nc(Nc3ccc4c(c3)OCO4)ncc2C1 | -0.5 | 51.0*
COc1ccc(N2CCN(Cc3ccc(F)cc3)C(C)C2=O)c(OC)c1 (configuration not stated) | -1.3 | 17.4
COc1ccc(-c2nccc(C3CCCN(C(=O)c4ccccc4C)C3)n2)cc1 (configuration not stated) | 0.0 | 2.7
CCN(CC)CCNC(=O)CN1N=C(c2ccc(Cl)cc2)CCC1=O | -91.9 | 0.0
O=C(Cc1csc(Nc2ncccn2)n1)NCC(F)(F)F | -8.7 | -14.5

Screening data: PubChem, University of Kansas High Throughput Screening Laboratory
